PubChem BioAssay (NCI)
Where “and” joins values, the source holds several entries; their conditions need not be identical. Equal values may be shown once. Compounds without any hit were thinned out: in the full panel of roughly 83,000, 20% have a hit.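 Single-concentration screen, 48 h exposure, 96-well plates. Endpoint: percent growth. Below 10 = active.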 Calls of active or inactive are those of the source.

Tested on: MDA-MB-468 breast
Experiment: NCI-60 one-dose screen, 48 h (100 = growth as untreated, 0 = no growth, -100 = all killed)
Settings: 10 µM unless noted

SMILES | growth
CSc1cnc2ccccc2n1 | 119% (inactive)
Cc1ccc(C(=O)N/N=C/c2cccc([N+](=O)[O-])c2)cn1 | 89.5% (inactive)
CC(=O)Nc1cccc(Cl)c1C | 103% (inactive)
OC(c1ccccc1)c1nnc(SCc2ccccc2)n1Cc1ccccc1 (centres undefined) | 88.5% (inactive)
N#Cc1ccccc1-c1ccc(CN2C(=O)S/C(=C\c3ccc(Br)cc3)C2=O)cc1 | 112% (inactive)
CCO/C=N/C1=C(C#N)C(c2ccc(Cl)cc2)c2sc3c(F)cccc3c2O1 (centres undefined) | 54.3% (inactive)
COC1=C(OC)C(=O)C=CC1=O | 105% (inactive)
CCCCCCCCOC(=O)C(C)OC(=O)OCCOCCOC(=O)OC(C)C(=O)OCCCCCCCC (centres undefined) | 98.6% (inactive)
CC(C)Oc1ccc2cc(-c3nn(CC4CCNCC4)c4ncnc(N)c34)ccc2c1 | 84.8% (inactive) and -20% (active)
Cc1nc2sc(C(=O)Nc3ccccc3Cl)c(N)c2cc1C(C)O (centres undefined) | 70.1% (inactive)
COc1cc(-c2c3c(nc4c2c(C)nn4-c2ccccc2)-c2ccccc2C(=O)C3=O)cc(OC)c1OC | 88.9% (inactive)
COC(=O)[C@]12CC[C@@H](C)[C@H](C)[C@@H]1C1=CC[C@@H]3[C@@](C)(CC#N)C4=C(C[C@@]3(C)[C@]1(C)CC2)OC[C@]4(C)C=O | -83% (active)
N#Cc1nc(-c2ccc(Cl)cc2)oc1N1CCC(S(=O)(=O)N2CCOCC2)CC1 | 97.5% (inactive)
COc1ccc(C(=O)c2cc3c(N)c(C(=O)Nc4ccc(Cl)cc4)sc3nc2C)cc1 | 76.7% (inactive)
